# Measurements as given in the supplement of paper PMC12669032.
# Unmarked numbers belong to inactive results.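 How the source made its calls: active = AUC reduced over 20% with Padj below 0.05 in at least 2 of 3 replicates; inactive = otherwise.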
# System: Roseburia intestinalis
# Experiment: growth AUC relative to DMSO control (median of replicates) (fraction); higher = more growth (less inhibition), active = hit call of the paper
# Conditions: 20 µM; 24 h
# Summary of the method: (§1)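 Gut bacterial monocultures were grown anaerobically at 37 °C in mGAM, starting at OD600 0.05, with 20 µM compound (1% DMSO) in round-bottom 96-well plates under pierced gas-permeable seals. OD600 was read hourly for 24 h. Area under the growth curve (minimum OD set to 0) was normalised to the plate median of DMSO controls, or to row and column medians on the industrial chemical plate. The value is the median of three biological replicates grown on separate days.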
row,Structure (SMILES),growth AUC
1,CCc1cccc(C)c1N(C(=O)CCl)[C@@H](C)COC,1.03
2,CNC(=O)Oc1cc(C)c(S(C)(=O)=O)c(C)c1,0.967
3,CCOP(=S)(OCC)SCCS(=O)(=O)CC,0.971
4,N#Cc1nn(-c2c(Cl)cc(C(F)(F)F)cc2Cl)c(N)c1S(=O)C(F)(F)F (stereo unspecified),0.914
5,CCOC(=O)OC1=C(c2cc(C)ccc2C)C(=O)NC12CCC(OC)CC2 (stereo unspecified),0.995
6,N#CC(CCc1ccc(Cl)cc1)(Cn1cncn1)c1ccccc1 (stereo unspecified),0.911
7,Nc1cccc(Cl)c1Cl,1.02
8,C[C@@H]1C[C@@H]([C@H](O)CC2CC(=O)NC(=O)C2)C(=O)[C@@H](C)C1,0.987
9,CC(C)Oc1cc(-n2nc(C(C)(C)C)oc2=O)c(Cl)cc1Cl,0.931
10,COc1nn(CSP(=S)(OC)OC)c(=O)s1,1.06
11,ClC1(Cl)C2(Cl)C3(Cl)C4(Cl)C(Cl)(Cl)C5(Cl)C3(Cl)C1(Cl)C5(Cl)C24Cl (stereo unspecified),0.958
12,CC(C)[C@H](C(=O)O[C@H](C#N)c1cccc(Oc2ccccc2)c1)c1ccc(Cl)cc1,0.913
13,NC(=O)/N=C1/SCCN1Cc1ccc(Cl)nc1,0.989
14,CN(C)C(=S)[S-].CN(C)C(=S)[S-].[Zn+2],0.792
15,COCC(=O)N(c1c(C)cccc1C)[C@H](C)C(=O)OC,0.966
16,CNC(=O)N(C)c1nc2ccccc2s1,0.989
17,CCOc1cc(OP(=S)(OC)OC)nc(CC)n1,0.98
18,CCS(=O)(=O)Oc1ccc2c(c1)C(C)(C)CO2,1.04
19,Nc1ccncc1,0.981

row,Structure (SMILES),growth AUC
1,COP(=S)(OC)Oc1c(Cl)cc(C)cc1Cl,0.912
2,COP(=S)(OC)SC(CC(=O)O)C(=O)O (stereo unspecified),1.02
3,O=[N+]([O-])c1ccc(O)c([N+](=O)[O-])c1,0.912
4,CP(=O)(O)CCC(N)C(=O)[O-].[NH4+] (stereo unspecified),1.06
5,Nc1nc(N)[nH]c(=O)n1,0.981
6,CC(C)(C)c1cc([N+](=O)[O-])cc([N+](=O)[O-])c1O,0.802
7,CCOP(=O)(OCC)Oc1ccc([N+](=O)[O-])cc1,1.03
8,Clc1c(Cl)c(Cl)c(Cl)c(Cl)c1Cl,1.01
9,COc1ccc(/C(=C/C(=O)N2CCOCC2)c2ccc(F)cc2)cc1OC,0.975
10,CCOc1ccccc1OS(=O)(=O)NC(=O)Nc1nc(OC)cc(OC)n1,0.92
11,N#CCNC(=O)c1cnccc1C(F)(F)F,1
12,Cc1[nH]c(=O)n(C(C)(C)C)c(=O)c1Cl,0.986
13,CNC(=O)Oc1cc(C)c(SC)c(C)c1,0.928
14,CCS(=O)(=O)Cc1ccccc1OC(=O)NC,0.964
15,Clc1ccc(C2(Cn3cncn3)OCCO2)c(Cl)c1,0.948
16,CNC(=O)Oc1cc(C)c(N(C)C)c(C)c1,0.962
17,CCCCOCN(C(=O)CCl)c1c(CC)cccc1CC,0.97
18,CN(C)C(=O)C(c1ccccc1)c1ccccc1,0.964
19,CC(C)OP(=O)(OC(C)C)SCc1ccccc1,0.951

# System: Streptococcus salivarius
# Experiment: as above
# Conditions: 20 µM; 24 h
# Summary of the method: as §1
row,Structure (SMILES),growth AUC
1,CCc1cccc(C)c1N(C(=O)CCl)[C@@H](C)COC,1.02
2,CNC(=O)Oc1cc(C)c(S(C)(=O)=O)c(C)c1,0.945
3,CCOP(=S)(OCC)SCCS(=O)(=O)CC,0.994
4,N#Cc1nn(-c2c(Cl)cc(C(F)(F)F)cc2Cl)c(N)c1S(=O)C(F)(F)F (stereo unspecified),0.811
5,CCOC(=O)OC1=C(c2cc(C)ccc2C)C(=O)NC12CCC(OC)CC2 (stereo unspecified),0.987
6,N#CC(CCc1ccc(Cl)cc1)(Cn1cncn1)c1ccccc1 (stereo unspecified),0.934
7,Nc1cccc(Cl)c1Cl,1.01
8,C[C@@H]1C[C@@H]([C@H](O)CC2CC(=O)NC(=O)C2)C(=O)[C@@H](C)C1,1.03
9,CC(C)Oc1cc(-n2nc(C(C)(C)C)oc2=O)c(Cl)cc1Cl,0.971
10,COc1nn(CSP(=S)(OC)OC)c(=O)s1,0.985
11,ClC1(Cl)C2(Cl)C3(Cl)C4(Cl)C(Cl)(Cl)C5(Cl)C3(Cl)C1(Cl)C5(Cl)C24Cl (stereo unspecified),0.922
12,CC(C)[C@H](C(=O)O[C@H](C#N)c1cccc(Oc2ccccc2)c1)c1ccc(Cl)cc1,0.948
13,NC(=O)/N=C1/SCCN1Cc1ccc(Cl)nc1,1.04
14,CN(C)C(=S)[S-].CN(C)C(=S)[S-].[Zn+2],0.925
15,COCC(=O)N(c1c(C)cccc1C)[C@H](C)C(=O)OC,1.02
16,CNC(=O)N(C)c1nc2ccccc2s1,1
17,CCOc1cc(OP(=S)(OC)OC)nc(CC)n1,0.983
18,CCS(=O)(=O)Oc1ccc2c(c1)C(C)(C)CO2,1.03
19,Nc1ccncc1,0.981

row,Structure (SMILES),growth AUC
1,COP(=S)(OC)Oc1c(Cl)cc(C)cc1Cl,0.972
2,COP(=S)(OC)SC(CC(=O)O)C(=O)O (stereo unspecified),1.03
3,O=[N+]([O-])c1ccc(O)c([N+](=O)[O-])c1,0.992
4,CP(=O)(O)CCC(N)C(=O)[O-].[NH4+] (stereo unspecified),1.01
5,Nc1nc(N)[nH]c(=O)n1,1
6,CC(C)(C)c1cc([N+](=O)[O-])cc([N+](=O)[O-])c1O,0.848
7,CCOP(=O)(OCC)Oc1ccc([N+](=O)[O-])cc1,1.01
8,Clc1c(Cl)c(Cl)c(Cl)c(Cl)c1Cl,0.999
9,COc1ccc(/C(=C/C(=O)N2CCOCC2)c2ccc(F)cc2)cc1OC,1.04
10,CCOc1ccccc1OS(=O)(=O)NC(=O)Nc1nc(OC)cc(OC)n1,0.966
11,N#CCNC(=O)c1cnccc1C(F)(F)F,0.995
12,Cc1[nH]c(=O)n(C(C)(C)C)c(=O)c1Cl,1.02
13,CNC(=O)Oc1cc(C)c(SC)c(C)c1,0.968
14,CCS(=O)(=O)Cc1ccccc1OC(=O)NC,0.927
15,Clc1ccc(C2(Cn3cncn3)OCCO2)c(Cl)c1,0.915
16,CNC(=O)Oc1cc(C)c(N(C)C)c(C)c1,0.961
17,CCCCOCN(C(=O)CCl)c1c(CC)cccc1CC,0.915
18,CN(C)C(=O)C(c1ccccc1)c1ccccc1,0.995
19,CC(C)OP(=O)(OC(C)C)SCc1ccccc1,1
